Screens from PubChem BioAssay.
USP30 block – inhibitors of human USP30 deubiquitinase; Q70CQ3; purified USP30, Ub-rhodamine cleavage fluorescence; inhibition, % at 25 µM; 47,000 compounds, 5.3% hits; AID 1645860
Target sequence (Q70CQ3 whole entry, looked up): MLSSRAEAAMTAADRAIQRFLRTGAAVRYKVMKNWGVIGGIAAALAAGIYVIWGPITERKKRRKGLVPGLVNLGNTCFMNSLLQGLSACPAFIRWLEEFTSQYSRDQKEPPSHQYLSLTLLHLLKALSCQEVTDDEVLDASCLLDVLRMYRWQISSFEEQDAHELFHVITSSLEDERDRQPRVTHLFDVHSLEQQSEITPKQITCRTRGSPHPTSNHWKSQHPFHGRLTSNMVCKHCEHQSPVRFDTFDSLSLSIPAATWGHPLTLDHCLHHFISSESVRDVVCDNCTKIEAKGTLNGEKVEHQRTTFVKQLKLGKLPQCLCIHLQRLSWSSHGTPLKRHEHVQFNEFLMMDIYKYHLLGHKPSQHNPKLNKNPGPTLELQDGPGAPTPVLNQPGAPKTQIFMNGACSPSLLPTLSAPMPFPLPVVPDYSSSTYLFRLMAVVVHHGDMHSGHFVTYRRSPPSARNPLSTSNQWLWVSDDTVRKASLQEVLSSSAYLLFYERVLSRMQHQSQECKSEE
USP8 inh – inhibitors of human USP8 deubiquitinase. P40818. purified USP8, Ub-rhodamine cleavage fluorescence, 30 min. inhibition, % at 20 µM. 47,000 compounds, 4.2% hits
USP17 inh – human USP17-like deubiquitinase inhibition; A8MUK1; purified USP17, Ub-rhodamine cleavage fluorescence, 3 h; inhibition, % at 50 µM; 47,000 compounds, 6.5% hits; AID 1645855
Numbers stand for hits; - = inactive; . = no result given. Hits are enriched below; roughly 12% of the tested compounds scored in any of these assays. No stated cut-off is given here; in the data, active means inhibition above about 30%; inactive means the rest.

SMILES	USP30 block	USP8 inh	USP17 inh
O=C(NCc1ccc(Cl)cc1)N1CC(c2nc3ccccc3[nH]2)C1	-	-	-
CCC(Oc1ccccc1OC)C(=O)Nc1cc(Cl)ccc1Cl (configuration not stated)	-	-	-
Cc1nc(-c2ccccn2)sc1C(=O)Nc1ccc(F)cc1	.	-	-
COc1ccc(CN(C(=O)c2cccs2)c2ccc(C)cc2)cc1OC	-	-	-
O=C(C1CCCCC1)N1C[C@@H]2CCN(c3ncccn3)C[C@@H]2C1	-	-	-
Cc1cc(Cl)ccc1NC(=O)c1cc(-c2ccncc2)n[nH]1	89.6	-	65.5
COc1ccccc1NS(=O)(=O)c1ccc(C(=O)NCc2ccc(S(N)(=O)=O)cc2)cc1	-	-	-
COc1ccccc1NC1c2ccccc2C(=O)N1Cc1ccccc1Cl (configuration not stated)	-	-	-
CCc1ccccc1NC(=O)C(=O)c1cc(C)n(-c2ccccc2)c1C	-	-	-
O=C(C1CCCCC1)N1CCN(c2nc3c(Cl)cccc3s2)CC1	-	-	-
Nc1c(Cl)cccc1-c1c[nH]cc1Cl	-	-	-
CCOc1ccc([C@H]2[C@H](C(=O)O)CC(=O)N2Cc2ccccc2)cc1	-	-	-
CCC(=O)N1Cc2ccccc2CC2(CCCN2Cc2ccncc2)C1 (configuration not stated)	-	-	-
COc1cccc2c1OC(C)(C)[C@H]1CC3(CCN(C(=O)COc4cccnc4)CC3)CO[C@H]21	-	67.2	-
N#CCCc1c(-c2ccccc2)nc2[nH]c3ccccc3n2c1=O	-	38.9	-
Cc1ccc(NC(=O)Nc2ccccc2)c(=O)n1CC(=O)N1CCN(c2ccccn2)CC1	-	-	-
Cc1cc(CN2CCCCC2)c(NC(=O)c2ccco2)s1	-	-	-
COc1ccc(C2CC(=O)Nc3n[nH]c(-c4ccccc4)c32)c(OC)c1 (configuration not stated)	44	-	41
CC(C)NS(=O)(=O)c1ccc(OCC(=O)N2CCC(Cc3ccccc3)CC2)cc1	32.3	-	-
COc1cc(Cl)ccc1C(=O)Nc1cccc(-n2cnnn2)c1C	47	-	82
Cc1sc(NC(=O)CN(C)C2CCCCC2)nc1-c1ccc2c(c1)CCN2C(=O)c1ccccc1F	-	38.0	-
CCc1ccc(C(=O)OC(C)C(=O)Nc2sccc2C(N)=O)cc1 (configuration not stated)	-	-	-
COc1ccc2[nH]c3c(c2c1)CCN1C(=O)N(c2ccccc2C(=O)NCc2ccc4c(c2)OCO4)C(=O)[C@]31C	-	-	-
CC1CCc2c(sc3nc(CN4CCOCC4)nc(Nc4ccc(C(C)(C)C)cc4)c23)C1 (configuration not stated)	-	31.2	-
NC(=O)c1c[nH]n2c(=O)cc(C3CC(=O)N(c4cccc5ccccc45)C3)nc12 (configuration not stated)	-	-	-
SMILES	USP30 block	USP8 inh	USP17 inh
O=C(Oc1coc(CSc2ncccn2)cc1=O)c1ccccc1F	-	-	-
Cc1cccc(NC(=O)Nc2ccc(C)n(CC(=O)Nc3ccc(C)c(C)c3)c2=O)c1	-	73.8	-
COc1ccc([C@H]2[C@H](C(=O)c3cccs3)N3c4ccccc4C=CC3C23C(=O)c2ccccc2C3=O)c(OC)c1 (some centres not stated)	-	-	-
CC(C)[C@@H](C)[C@H](O)C(=O)[C@@H](C)C1CC[C@H]2[C@H]3C(=O)[C@@H]4O[C@@]45C[C@@H](OC(=O)C(O)C(C)(C)O)CC[C@]5(C)[C@]34O[C@@H]4C[C@]12C (some centres not stated)	-	-	-
CCOc1ccc(Nc2cc(C(=O)NCCc3ccccc3)c3ccccc3n2)cc1	-	-	56
COC(=O)c1cc(O)cc(O)c1C(=O)c1c(O)cc(C)cc1O	-	-	-
COc1ccccc1NC(=O)CN1C(=O)c2cccnc2Sc2ccccc21	-	-	-
O=C(NC1CCCC1)C1CCCN(S(=O)(=O)N2CCOCC2)C1 (configuration not stated)	-	-	-
O=C1N[C@@H]2CCN(C(=O)c3ccncc3)C[C@@H]2C/C=C/CCOc2ccccc21	-	-	-
CCCc1nc2sc3c(SCC(=O)Nc4ccccn4)ncnc3c2c2c1COC(C)(C)C2	-	-	-
COc1ccc(C)cc1NC(=O)c1cc(-c2ccncc2)n[nH]1	-	-	-
CCCC(=O)N1CCC2(CC1)Nc1ccccc1NC2=O	-	87	70
Cc1sc2ncnc(OCC(=O)c3ccc(NC(=O)CC(C)C)cc3)c2c1C	-	30.3	-
Cc1noc(-c2ccc3nnc(CC(=O)NCc4ccccc4)n3c2)n1	-	-	-
Cn1nc(-c2ccccc2F)c2cc(C(=O)NCCc3ccc(S(N)(=O)=O)cc3)sc21	32	33	-
CCCc1cc(=O)n2[nH]c(-c3ccc(C)cc3)cc2n1	-	-	43.1
Cc1cc(NCCc2ccc(Cl)cc2)n2nc(C)nc2n1	-	-	-
COc1ccc(NC(=O)CC(C)CC(=O)Nc2ccc(C(C)C)cc2)c(OC)c1 (configuration not stated)	-	-	45.8
CCN(CC(=O)Nc1ccc(C(C)=O)cc1)Cc1nc2cc(OC)c(OC)cc2c(=O)[nH]1	-	-	-
O=C(Cn1c(=O)n(CC2CCC(C(=O)NC3CCCC3)CC2)c(=O)c2ccccc21)NCCC1=CCCCC1 (configuration not stated)	40	-	50
COc1ccc(C(CC(=O)NCc2cccc(OC)c2)n2cccc2)cc1 (configuration not stated)	-	-	38
CC(=O)Nc1ccc(S(=O)(=O)NCc2ccc(C(=O)NCCc3ccc(Cl)cc3)cc2)cc1	96	-	-
CCc1ccc(-n2nc(C)c3c2NC(=O)CC3C(=O)c2ccc3c(c2)OCCO3)cc1 (configuration not stated)	-	-	57
CCCc1cc(=O)[nH]c(N2CCN(c3ccc(F)cc3)CC2)n1	-	-	-
O=C(COC(=O)c1ccc(F)cc1)Nc1ccc2[nH]c(=O)[nH]c2c1	-	-	-
SMILES	USP30 block	USP8 inh	USP17 inh
CSc1ccc(C(=O)NCc2ccc(-c3ccc(F)cc3)o2)cc1	-	-	-
Cc1cc(Nc2cc(F)ccc2F)n2nc(-c3ccco3)nc2n1	-	-	-
Cc1ccc2[nH]c(=O)c(CN(CC3CCCO3)S(=O)(=O)c3ccccc3)cc2c1 (configuration not stated)	36.5	-	52.9
COc1cccc(Nc2nc(N)nc(CN3CCC(C(N)=O)CC3)n2)c1	-	-	-
Cc1cc(C(=O)N2C[C@H]3C[C@H]4[C@](C2)(CN(CC(=O)N(C)C)S4(=O)=O)O3)no1	-	-	-
CN(C)S(=O)(=O)c1ccc(C(=O)Nc2sccc2C#N)cc1	-	-	-
CCCC(=O)N1CCC2(CC1)NC(=O)N(CCc1ccccc1)C2=O	-	-	-
c1cnc(-c2nc(-c3ccc(-c4csc(C5CC5)n4)cc3)no2)cn1	-	-	-
Cc1ccc2c(c1)c(=O)c(C(=O)c1ccccc1)cn2CC(=O)Nc1ccc2c(c1)OCCO2	-	-	62
Cc1nc(CC(=O)Nc2c(C)cccc2C)cs1	-	-	-
Clc1ccccc1Sc1nc2ccccc2n2cnnc12	.	-	-
O=C(CCCCn1c(=O)c2ccccc2n(CC(=O)NC2CCCCC2)c1=O)NCCc1ccccc1	-	-	-
Clc1ccc(C2=Nc3cc(Cl)ccc3OC2)cc1	-	56	-
O=C(COC(=O)c1cc(Cl)ccc1O)Nc1ccc2c(c1)OCCO2	-	-	60
